From paper PMC7862700, “An all-to-all approach to the identification of sequence-specific readers for epigenetic DNA modifications on cytosine”

Columns and labels:
Test in all cases: DAPPL (digital affinity profiling via proximity ligation, sequencing); 10 mM Tris-HCl pH 7.5, 50 mM NaCl, 1 mM DTT, 4% glycerol, room temperature, 30 min; GST-TFs on glutathione beads, 16-mer random dsDNA library, 0.1% formaldehyde crosslink after washing; high values mean tight binding
Conditions in all cases: protein: recombinant; tags: N-terminal GST; dsDNA, one strand shown
FEV = molecular target: T1, FEV (Homo sapiens, UniProt Q99581 1-238)
T1 sequence: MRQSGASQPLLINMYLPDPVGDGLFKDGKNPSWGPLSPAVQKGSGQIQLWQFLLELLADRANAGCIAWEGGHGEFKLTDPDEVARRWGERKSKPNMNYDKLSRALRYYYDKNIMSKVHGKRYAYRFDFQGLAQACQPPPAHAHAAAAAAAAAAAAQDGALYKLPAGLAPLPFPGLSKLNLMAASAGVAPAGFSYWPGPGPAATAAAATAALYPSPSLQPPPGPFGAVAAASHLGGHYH
In short: (§1)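 Yeast served to express human transcription factors as GST fusions, which were then captured on glutathione beads and labelled with DNA barcodes. Pooled with a tag-only sample, they were incubated with 200 nmole of a 16-mer random double-stranded DNA library for 30 min at room temperature in Tris/NaCl/DTT/glycerol buffer, washed, crosslinked with 0.1% formaldehyde, ligated by proximity, amplified by PCR and sequenced. Dividing each hexamer's read frequency for a factor by its frequency for the tag-only sample gives the binding signal.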

ETV5 = ETV5 (Homo sapiens, UniProt P41161 1-510)
In short: as §1

SPIC = molecular target: T2, SPIC (Homo sapiens, UniProt Q8N5J4 1-248)
T2 sequence: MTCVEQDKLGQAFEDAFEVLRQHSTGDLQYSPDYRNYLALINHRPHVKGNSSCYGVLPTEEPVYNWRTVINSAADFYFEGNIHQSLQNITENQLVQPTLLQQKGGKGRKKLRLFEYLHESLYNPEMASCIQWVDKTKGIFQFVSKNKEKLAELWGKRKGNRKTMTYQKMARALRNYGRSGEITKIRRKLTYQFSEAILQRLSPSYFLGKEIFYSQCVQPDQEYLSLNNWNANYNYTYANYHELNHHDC
In short: as §1

ELF4 = ELF4 (Homo sapiens, UniProt Q99607 1-663)
In short: as §1

ELK4 = molecular target: T3, ELK4 (Homo sapiens, UniProt P28324-2 1-405)
T3 sequence: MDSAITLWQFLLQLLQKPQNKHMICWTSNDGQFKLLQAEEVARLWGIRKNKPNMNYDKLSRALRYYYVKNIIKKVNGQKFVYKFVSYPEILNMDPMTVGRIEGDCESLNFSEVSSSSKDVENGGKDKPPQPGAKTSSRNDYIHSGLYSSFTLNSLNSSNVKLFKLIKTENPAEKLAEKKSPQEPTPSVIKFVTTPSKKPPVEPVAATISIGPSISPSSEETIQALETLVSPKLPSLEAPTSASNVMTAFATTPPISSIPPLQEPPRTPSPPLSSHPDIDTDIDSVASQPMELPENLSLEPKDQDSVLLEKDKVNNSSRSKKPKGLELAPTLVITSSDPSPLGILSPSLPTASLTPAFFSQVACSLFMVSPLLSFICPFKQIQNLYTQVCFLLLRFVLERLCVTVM
In short: as §1

ETV2 = molecular target: T4, ETV2 (Homo sapiens, UniProt O00321 1-342)
T4 sequence: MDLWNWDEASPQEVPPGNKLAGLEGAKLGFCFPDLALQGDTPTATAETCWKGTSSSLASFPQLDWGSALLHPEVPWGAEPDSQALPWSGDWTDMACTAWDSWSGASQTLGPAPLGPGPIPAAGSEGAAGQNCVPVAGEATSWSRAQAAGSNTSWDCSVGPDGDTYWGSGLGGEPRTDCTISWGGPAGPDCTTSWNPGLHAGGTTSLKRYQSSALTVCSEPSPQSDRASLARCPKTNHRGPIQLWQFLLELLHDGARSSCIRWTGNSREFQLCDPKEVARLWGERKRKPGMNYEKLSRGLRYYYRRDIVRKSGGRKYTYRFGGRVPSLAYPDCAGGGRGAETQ
In short: as §1

ELF3 = molecular target: T5, ELF3 (Homo sapiens, UniProt P78545 1-371)
T5 sequence: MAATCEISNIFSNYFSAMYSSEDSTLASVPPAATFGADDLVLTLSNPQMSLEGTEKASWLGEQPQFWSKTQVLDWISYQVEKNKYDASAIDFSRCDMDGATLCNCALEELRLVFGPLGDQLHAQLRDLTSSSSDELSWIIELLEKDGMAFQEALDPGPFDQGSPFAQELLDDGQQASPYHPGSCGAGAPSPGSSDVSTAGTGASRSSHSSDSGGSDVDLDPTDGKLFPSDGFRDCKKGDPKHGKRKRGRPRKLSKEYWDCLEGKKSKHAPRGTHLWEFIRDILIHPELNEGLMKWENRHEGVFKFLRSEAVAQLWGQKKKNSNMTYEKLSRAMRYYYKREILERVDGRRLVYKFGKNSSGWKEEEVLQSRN
In short: as §1

ETV1 = ETV1 (Homo sapiens, UniProt P50549 1-477)
In short: as §1

ERF = molecular target: T6, ERF (Homo sapiens, UniProt P50548 1-548)
T6 sequence: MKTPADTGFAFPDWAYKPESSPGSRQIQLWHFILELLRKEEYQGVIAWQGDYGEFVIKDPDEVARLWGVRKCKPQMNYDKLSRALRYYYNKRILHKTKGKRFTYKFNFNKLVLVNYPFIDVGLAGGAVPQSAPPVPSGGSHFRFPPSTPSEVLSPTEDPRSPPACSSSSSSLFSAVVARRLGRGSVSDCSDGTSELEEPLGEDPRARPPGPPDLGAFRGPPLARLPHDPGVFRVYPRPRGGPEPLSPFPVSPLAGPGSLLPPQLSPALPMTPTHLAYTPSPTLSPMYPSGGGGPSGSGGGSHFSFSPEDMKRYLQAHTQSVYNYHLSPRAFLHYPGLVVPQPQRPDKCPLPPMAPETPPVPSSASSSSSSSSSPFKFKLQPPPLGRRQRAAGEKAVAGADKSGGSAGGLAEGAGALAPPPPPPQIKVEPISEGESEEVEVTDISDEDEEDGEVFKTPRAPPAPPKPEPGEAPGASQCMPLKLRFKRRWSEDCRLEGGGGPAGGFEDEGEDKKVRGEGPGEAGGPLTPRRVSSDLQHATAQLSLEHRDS
In short: as §1

ETV3L = molecular target: T7, ETV3L (Homo sapiens, UniProt Q6ZN32 1-361)
T7 sequence: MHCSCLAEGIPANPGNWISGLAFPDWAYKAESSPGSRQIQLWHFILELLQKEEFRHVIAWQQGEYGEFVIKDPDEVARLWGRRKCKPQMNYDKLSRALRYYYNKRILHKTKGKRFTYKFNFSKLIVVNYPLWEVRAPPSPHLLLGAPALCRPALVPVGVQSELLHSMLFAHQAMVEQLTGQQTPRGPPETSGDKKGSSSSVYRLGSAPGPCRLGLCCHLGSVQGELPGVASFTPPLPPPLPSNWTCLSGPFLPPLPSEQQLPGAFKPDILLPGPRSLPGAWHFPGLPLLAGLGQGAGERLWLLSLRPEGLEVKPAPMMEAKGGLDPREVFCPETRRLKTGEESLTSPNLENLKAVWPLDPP
In short: as §1

ETS2 = molecular target: T8, ETS2 (Homo sapiens, UniProt P15036 1-469)
T8 sequence: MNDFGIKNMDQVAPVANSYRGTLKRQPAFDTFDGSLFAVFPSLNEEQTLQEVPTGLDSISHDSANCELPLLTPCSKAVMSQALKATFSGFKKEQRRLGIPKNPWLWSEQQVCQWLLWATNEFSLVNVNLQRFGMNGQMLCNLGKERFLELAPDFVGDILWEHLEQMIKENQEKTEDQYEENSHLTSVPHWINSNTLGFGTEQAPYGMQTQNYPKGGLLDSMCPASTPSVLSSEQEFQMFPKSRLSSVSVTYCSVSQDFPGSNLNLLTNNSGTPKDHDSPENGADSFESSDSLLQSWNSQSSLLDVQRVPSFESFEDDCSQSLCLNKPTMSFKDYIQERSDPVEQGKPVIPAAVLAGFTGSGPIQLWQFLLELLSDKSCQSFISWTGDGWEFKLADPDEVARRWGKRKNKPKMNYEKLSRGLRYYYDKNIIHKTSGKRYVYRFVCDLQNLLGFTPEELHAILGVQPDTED
In short: as §1

SPDEF = molecular target: T9, SPDEF (Homo sapiens, UniProt O95238 1-335)
T9 sequence: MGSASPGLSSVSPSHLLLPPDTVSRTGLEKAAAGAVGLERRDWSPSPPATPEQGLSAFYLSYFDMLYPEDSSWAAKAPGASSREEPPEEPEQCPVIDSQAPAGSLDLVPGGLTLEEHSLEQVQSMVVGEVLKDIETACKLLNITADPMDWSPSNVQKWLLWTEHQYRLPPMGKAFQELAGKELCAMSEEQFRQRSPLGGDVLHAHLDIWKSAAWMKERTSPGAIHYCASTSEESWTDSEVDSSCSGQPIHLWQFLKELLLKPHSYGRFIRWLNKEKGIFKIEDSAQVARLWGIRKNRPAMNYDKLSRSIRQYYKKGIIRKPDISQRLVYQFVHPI
In short: as §1

ELF5 = molecular target: T10, ELF5 (Homo sapiens, UniProt Q9UKW6-2 1-255)
T10 sequence: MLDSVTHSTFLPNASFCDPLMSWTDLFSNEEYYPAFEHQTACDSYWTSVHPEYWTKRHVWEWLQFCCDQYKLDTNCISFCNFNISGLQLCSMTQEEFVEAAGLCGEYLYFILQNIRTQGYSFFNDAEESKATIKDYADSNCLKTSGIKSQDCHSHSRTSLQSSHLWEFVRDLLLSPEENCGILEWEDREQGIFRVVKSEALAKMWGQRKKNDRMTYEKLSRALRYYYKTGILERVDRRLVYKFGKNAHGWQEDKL
In short: as §1

ETV3 = molecular target: T11, ETV3 (Homo sapiens, UniProt P41162-2 1-143)
T11 sequence: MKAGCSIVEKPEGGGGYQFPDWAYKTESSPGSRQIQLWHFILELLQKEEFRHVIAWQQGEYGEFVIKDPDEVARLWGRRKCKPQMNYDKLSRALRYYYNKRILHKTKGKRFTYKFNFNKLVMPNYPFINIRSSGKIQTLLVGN
In short: as §1

ETV6 = ETV6 (Homo sapiens, UniProt P41212 1-452)
In short: as §1

CRX = CRX (Homo sapiens, UniProt O43186 1-299)
In short: as §1

ETV7 = molecular target: T12, ETV7 (Homo sapiens, UniProt Q9Y603 1-341)
T12 sequence: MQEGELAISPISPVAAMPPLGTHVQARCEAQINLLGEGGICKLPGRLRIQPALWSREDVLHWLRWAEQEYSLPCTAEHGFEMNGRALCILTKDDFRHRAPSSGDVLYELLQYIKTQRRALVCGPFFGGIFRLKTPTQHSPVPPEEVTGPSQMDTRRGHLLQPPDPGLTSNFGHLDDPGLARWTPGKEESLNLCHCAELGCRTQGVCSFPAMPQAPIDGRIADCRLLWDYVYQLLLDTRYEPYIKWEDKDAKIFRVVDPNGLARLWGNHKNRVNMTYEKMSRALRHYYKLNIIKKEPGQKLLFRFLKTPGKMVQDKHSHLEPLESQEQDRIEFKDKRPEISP
In short: as §1

ETV5, sequence (P41161 whole entry): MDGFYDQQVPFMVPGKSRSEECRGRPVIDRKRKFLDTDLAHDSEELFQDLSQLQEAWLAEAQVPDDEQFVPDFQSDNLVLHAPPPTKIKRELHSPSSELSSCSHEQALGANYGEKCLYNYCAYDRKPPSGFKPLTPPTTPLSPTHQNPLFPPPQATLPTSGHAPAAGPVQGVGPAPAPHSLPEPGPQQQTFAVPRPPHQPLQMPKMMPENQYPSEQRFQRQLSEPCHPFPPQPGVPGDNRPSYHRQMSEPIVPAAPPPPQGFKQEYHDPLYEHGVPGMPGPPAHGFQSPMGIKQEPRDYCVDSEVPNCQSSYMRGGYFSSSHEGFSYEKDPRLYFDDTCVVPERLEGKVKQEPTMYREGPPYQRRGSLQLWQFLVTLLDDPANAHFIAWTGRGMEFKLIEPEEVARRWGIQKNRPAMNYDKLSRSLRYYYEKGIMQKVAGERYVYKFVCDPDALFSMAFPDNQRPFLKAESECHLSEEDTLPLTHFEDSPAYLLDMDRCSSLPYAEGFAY
ETV6, sequence (P41212 whole entry): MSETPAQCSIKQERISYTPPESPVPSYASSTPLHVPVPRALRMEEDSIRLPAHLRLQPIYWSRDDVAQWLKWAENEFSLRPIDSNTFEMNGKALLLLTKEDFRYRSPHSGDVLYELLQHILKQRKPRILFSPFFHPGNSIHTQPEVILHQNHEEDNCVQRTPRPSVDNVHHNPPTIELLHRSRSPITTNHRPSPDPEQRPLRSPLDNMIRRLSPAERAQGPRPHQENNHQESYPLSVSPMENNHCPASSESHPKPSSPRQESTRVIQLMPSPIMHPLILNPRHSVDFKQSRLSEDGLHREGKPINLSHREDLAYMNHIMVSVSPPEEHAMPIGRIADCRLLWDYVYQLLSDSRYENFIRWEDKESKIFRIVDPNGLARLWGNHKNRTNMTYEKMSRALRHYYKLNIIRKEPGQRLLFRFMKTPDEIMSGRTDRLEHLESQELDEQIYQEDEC
ETV1, sequence (P50549 whole entry): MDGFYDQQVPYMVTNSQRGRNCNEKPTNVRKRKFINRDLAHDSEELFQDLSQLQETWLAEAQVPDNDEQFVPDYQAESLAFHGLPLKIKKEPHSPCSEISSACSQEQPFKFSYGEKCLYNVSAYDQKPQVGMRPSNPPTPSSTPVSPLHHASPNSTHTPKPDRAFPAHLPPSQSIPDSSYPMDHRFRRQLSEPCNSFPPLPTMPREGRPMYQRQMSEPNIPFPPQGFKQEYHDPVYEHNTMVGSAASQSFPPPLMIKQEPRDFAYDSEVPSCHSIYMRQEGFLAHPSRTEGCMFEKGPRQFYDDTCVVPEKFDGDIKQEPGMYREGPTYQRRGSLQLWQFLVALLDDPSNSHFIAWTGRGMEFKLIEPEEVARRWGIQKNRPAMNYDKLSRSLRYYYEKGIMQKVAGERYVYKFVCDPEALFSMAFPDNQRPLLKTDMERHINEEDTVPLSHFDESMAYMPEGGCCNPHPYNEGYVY
ELF4, sequence (Q99607 whole entry): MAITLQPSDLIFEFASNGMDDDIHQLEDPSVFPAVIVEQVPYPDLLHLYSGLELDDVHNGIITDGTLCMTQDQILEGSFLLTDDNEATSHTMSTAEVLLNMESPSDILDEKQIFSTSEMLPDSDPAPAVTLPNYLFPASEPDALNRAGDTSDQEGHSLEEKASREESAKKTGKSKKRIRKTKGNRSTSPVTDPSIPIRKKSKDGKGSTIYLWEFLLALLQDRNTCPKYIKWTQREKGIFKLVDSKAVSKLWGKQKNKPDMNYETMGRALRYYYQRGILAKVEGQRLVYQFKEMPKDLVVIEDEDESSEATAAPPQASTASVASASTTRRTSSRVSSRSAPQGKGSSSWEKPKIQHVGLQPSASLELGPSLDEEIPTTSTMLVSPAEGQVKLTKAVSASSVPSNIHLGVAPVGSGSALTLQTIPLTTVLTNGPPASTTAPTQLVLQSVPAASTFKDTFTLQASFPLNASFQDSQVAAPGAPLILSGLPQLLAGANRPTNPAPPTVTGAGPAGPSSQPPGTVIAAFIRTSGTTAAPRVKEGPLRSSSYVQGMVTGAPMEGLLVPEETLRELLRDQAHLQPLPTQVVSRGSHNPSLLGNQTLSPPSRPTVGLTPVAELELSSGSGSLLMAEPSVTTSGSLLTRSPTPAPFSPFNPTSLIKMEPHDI
CRX, sequence (O43186 whole entry): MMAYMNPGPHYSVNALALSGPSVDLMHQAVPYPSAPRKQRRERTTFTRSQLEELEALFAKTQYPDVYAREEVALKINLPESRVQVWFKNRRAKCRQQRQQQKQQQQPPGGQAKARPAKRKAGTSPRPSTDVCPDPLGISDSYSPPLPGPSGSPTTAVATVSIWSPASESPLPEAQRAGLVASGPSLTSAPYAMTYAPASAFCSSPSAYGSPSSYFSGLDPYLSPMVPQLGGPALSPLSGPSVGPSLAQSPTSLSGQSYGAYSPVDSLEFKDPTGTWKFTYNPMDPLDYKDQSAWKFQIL

| Sequence | binding signal (FEV) | binding signal (ETV5) | binding signal (SPIC) | binding signal (ELF4) | binding signal (ELK4) | binding signal (ETV2) | binding signal (ELF3) | binding signal (ETV1) | binding signal (ERF) | binding signal (ETV3L) | binding signal (ETS2) | binding signal (SPDEF) | binding signal (ELF5) | binding signal (ETV3) | binding signal (ETV6) | binding signal (CRX) | binding signal (ETV7) |
| --- | --- | --- | --- | --- | --- | --- | --- | --- | --- | --- | --- | --- | --- | --- | --- | --- | --- |
| CTGTGC | 1.03 fold enrichment (6-mer frequency, TF over GST control) | 1.17 fold enrichment (6-mer frequency, TF over GST control) | 1.27 fold enrichment (6-mer frequency, TF over GST control) | 1.21 fold enrichment (6-mer frequency, TF over GST control) | 1.12 fold enrichment (6-mer frequency, TF over GST control) | 1.25 fold enrichment (6-mer frequency, TF over GST control) | 1.08 fold enrichment (6-mer frequency, TF over GST control) | 1.12 fold enrichment (6-mer frequency, TF over GST control) | 1.12 fold enrichment (6-mer frequency, TF over GST control) | 1.13 fold enrichment (6-mer frequency, TF over GST control) | 1.18 fold enrichment (6-mer frequency, TF over GST control) | 1.12 fold enrichment (6-mer frequency, TF over GST control) | 1 fold enrichment (6-mer frequency, TF over GST control) | 1.19 fold enrichment (6-mer frequency, TF over GST control) | 1.22 fold enrichment (6-mer frequency, TF over GST control) |  |  |
| CCGTAT | 1.14 fold enrichment (6-mer frequency, TF over GST control) | 1.23 fold enrichment (6-mer frequency, TF over GST control) | 1.29 fold enrichment (6-mer frequency, TF over GST control) | 1.17 fold enrichment (6-mer frequency, TF over GST control) | 1.27 fold enrichment (6-mer frequency, TF over GST control) | 1.34 fold enrichment (6-mer frequency, TF over GST control) |  | 1.19 fold enrichment (6-mer frequency, TF over GST control) | 1.19 fold enrichment (6-mer frequency, TF over GST control) | 1.17 fold enrichment (6-mer frequency, TF over GST control) | 1.18 fold enrichment (6-mer frequency, TF over GST control) | 1.41 fold enrichment (6-mer frequency, TF over GST control) | 1.31 fold enrichment (6-mer frequency, TF over GST control) | 1.38 fold enrichment (6-mer frequency, TF over GST control) | 1.24 fold enrichment (6-mer frequency, TF over GST control) | 1 fold enrichment (6-mer frequency, TF over GST control) | 1.09 fold enrichment (6-mer frequency, TF over GST control) |
